# An excerpt weighted towards active compounds, which were near 7.4% of everything screened.
# SNCA expr inh – Primary qHTS assay for inhibitors of alpha-synuclein gene (SNCA) expression; Potency, µM (highest dose often 57.2 µM), without a hit: at the top dose activity change, negative = inhibition, most hits filed as inhibitors; HEK-293 SNCA-luciferase knock-in, luminescence, 24 h; AID 1671194, 2021; 140,000 compounds, 0.17% hits;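 note: plate controls were DMSO cells for no effect and cell-free wells for full effect; nearly all actives have a fitted effect of over 45% in size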
# NIH3T3 tox – Cytotoxic Profiling in NIH 3T3 Cell Line of Diverse Libraries Using Quantitative High-Throughput Screening. NIH 3T3 viability, CellTiter-Glo ATP luminescence, 48-72 h. Potency, µM (titrated, usually from 96.7 µM), for the others: at the highest dose activity change, negative = cytotoxicity, hits mostly inhibitors. 94,000 compounds, 4.3% hits; note: % is set by controls: 0 for no effect and ±100 for the full control effect; nearly all actives have a fitted effect of over 55% in size
#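 First NIH 3T3 cells are plated at 400 cells/well; next compound is pinned in; then plates incubate 48 or 72 hr at 37 °C; finally CellTiter-Glo is added and luminescence read after 10 min.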
# HEK293 viab – GF-AFC viability counterscreen for inhibitors of alpha-synuclein gene (SNCA) expression. HEK-293-SNCA-luc viability, GF-AFC fluorescence, 24 h. Potency, µM (doses to about 57.1 µM), inactives show at the top dose activity change, negative = cytotoxicity, actives largely listed as cytotoxic. 150,000 compounds, 0.12% hits. AID 1671193, 2021;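 note: 0% = DMSO-treated cells and -100% = medium-only wells without cells; nearly all actives have a fitted effect of over 30% in size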
#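 Cytotoxicity counterscreen: after 24 h compound treatment of genome-edited SNCA-luciferase HEK-293 cells, live-cell protease substrate GF-AFC read by fluorescence after 30 min; activity scaled between DMSO (0%) and medium-only (-100%), curves Hill-fitted.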
# NPR1 antag – Natriuretic polypeptide receptor (hNpr1) antagonism - Primary qHTS; HEK293 hNpr1 GloSensor cGMP, ANP-stimulated luminescence; Potency, µM (top dose mostly 46.3 µM), for the others: at the top dose activity change, negative = inhibition, actives largely listed as inhibitors; 76,000 compounds, 1.6% hits; AID 1347048, 2019; calls by dose curve; note: % is set by controls: 0 for no effect and ±100 for the full control effect; nearly all actives have a fitted effect of over 60% in size
#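 Compound pre-incubated 30 min at room temperature on GloSensor-loaded HEK293 cells stably carrying hNpr1 and the pGS-40F cGMP biosensor. Stimulation uses hNppA at 0.1 nM final; luminescence is taken at baseline and 20 min post-agonist.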
# HEK293 tox – Cytotoxic Profiling in HEK 293 Cell Line of Diverse Libraries Using Quantitative High-Throughput Screening | HEK 293 viability, ATP luminescence (CellTiter-Glo), 48-72 h | Potency, µM (series often up to 115 µM), inactives show at the highest dose activity change, negative = cytotoxicity, most hits filed as inhibitors | 94,000 compounds, 6.6% hits | AID 1345083, 2018; note: % is set by controls: 0 for no effect and ±100 for the full control effect; nearly all actives have a fitted effect of over 60% in size
#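 HEK 293 cells seeded at 250 cells/well were exposed to compound for 48 or 72 hr at 37 degree Celsius. Viability taken as ATP content by CellTiter-Glo luminescence.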
# FLuc inh-1 – Firefly luciferase inhibition profiling of diverse chemical library using quantitative high-throughput screening | Luciferin 4-monooxygenase (Photinus pyralis), P08659 | 76,000 compounds, 2.5% hits | Potency, µM (top dose mostly 115 µM), usual class: inhibitors | purified P. pyralis luciferase, luminescence, biochemical; note: % is set by controls: 0 for no effect and ±100 for the full control effect; nearly all actives have a fitted effect of over 65% in size
#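 Inhibitors were tested against purified firefly luciferase in a biochemical, low-substrate format (both substrates at 10uM) and luminescence measured with a CCD imager.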
# FLuc SDR no ATP – Firefly luciferase (FLuc-C-HiBiT) SDR gain of signal screen - without ATP. shares compounds with FLuc inh-1. Purified FLuc-C-HiBiT, Nano-Glo HiBiT luminescence, no ATP. Potency, µM (top dose mostly 32.7 µM), inactives show top-dose activation (signal gain), hits mostly activators. 1,300 compounds, 7.8% hits. AID 1963318, 2024; note: nearly all actives have a fitted effect of over 55% in size
# FLuc SDR ATP – Firefly luciferase (FLuc-C-HiBiT) SDR gain of signal screen - plus ATP. purified FLuc-C-HiBiT + ATP, HiBiT complementation luminescence. AID 1963319, 2024. 1,300 compounds, 8.7% hits. shares compounds with FLuc inh-1. Potency, µM (titrated, usually from 32.7 µM), for inactives: top-dose activation (gain of signal), usual class: activators;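 note: signal reports ligand binding via conformational change of the enzyme rather than luciferase catalysis; % of control where 0% means no effect; nearly all actives have a fitted effect of over 55% in size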
# FLuc inh-2 – Firefly luciferase (FLuc-C-HiBiT) enzymatic inhibition screen - Functional assay; shares compounds with FLuc inh-1; purified FLuc-C-HiBiT enzyme, luciferin luminescence; Potency, µM (doses to about 32.7 µM), without a hit: top-dose activity change, negative = inhibition, most hits filed as inhibitors; 1,300 compounds, 42% hits; note: % is set by controls: 0 for no effect and ±100 for the full control effect; nearly all actives have a fitted effect of over 70% in size
# * = called active by the depositor; i = inactive; ? = inconclusive; . = not tested or not shown; [ ] = dose if it differs, or a comment. Unless noted, calls come from the whole dose curve; as a rule, active = well fitted curve in the direction sought with a large enough effect; inconclusive = small, poorly fitted or top-dose-only effect, or another doubt; inactive = no such curve, though single readings can be large; an effect the other way counts as inactive or inconclusive. Potency is the fitted concentration of half-maximal effect.
SMILES,SNCA expr inh,NIH3T3 tox,HEK293 viab,NPR1 antag,HEK293 tox,FLuc inh-1,FLuc SDR no ATP,FLuc SDR ATP,FLuc inh-2
O=C(c1cc(-c2ccccc2O)on1)N1CCCCC1,91.3%,.,2.8%,.,.,.,24.2%,15.5%,?
COc1cccc(C(=O)NCCn2ccn3nc(-c4ccc(C)c(C)c4)cc3c2=O)c1OC,50.3%,-23.4%,-6.7%,-11.6%,?,5.62µM*,23.0%,16.9%,7.85µM*
COc1ccc2c(C)c(-c3nc(C4CCOC4)no3)oc2c1 (stereo not given),67.4%,?,5.4%,3.8%,?,12.6µM*,13.9%,13.0%,-18.1%
COc1ccc(-c2cc3c(=O)n(CCNC(=O)c4cccc(N(C)C)c4)ccn3n2)cc1,46.1%,-12.5%,?,-27.8%,?,3.55µM*,27.6%,?,?
c1ccc(-c2cnc(Nc3ccc4c(c3)OCCO4)c3c2CCO3)cc1,-5.9%[87.6 µM],?,-4.5%[87.6 µM],?,?,2.82µM*,13.2%[49.3 µM],10.7%[49.3 µM],16.1µM*
Cc1ccc(C2Cn3nnc(C(=O)N4CCC(C(=O)NCc5ccncc5)CC4)c3CO2)cc1 (stereo not given),66.5%,-28.6%,-3.6%,-3.5%,1.0%,14.1µM*,7.4%,?,?
O=C(Nc1ccc(Cl)cc1)C1CCN(C(=O)c2ncn3c2COC(c2ccccc2)C3)CC1 (stereo not given),60.5%,i,2.6%,?,6.4%,1.78µM*,13.7%,1.11µM*,1.76µM*
O=c1n(-c2ccc(C(F)(F)F)cc2)nc2n1CCN(Cc1cccnc1)C2,7.7%,?,4.8%,.,?,.,.,.,.
CN(C1CCc2ccccc2C1)[S+](=O)([O-])c1cccs1 (stereo not given),25.0%[87.6 µM],?,12.3%[87.6 µM],3.3%[70.6 µM],?,i,12.0%[49.3 µM],6.4%[49.3 µM],-9.1%[49.3 µM]
O=C(Nc1ccc(F)cc1)C1CCN(C(=O)c2ncn3c2COC(c2ccccc2)C3)CC1 (stereo not given),79.1%,-31.4%,2.3%,?,-29.5%,1.58µM*,9.3%,1.11µM*,1.76µM*
CCN(CC)S(=O)(=O)c1ccc2nc(NC(=O)c3cccnc3)sc2c1,90.0%,.,-8.9%,.,.,.,16.0%,11.1%,?
COc1ccc(S(=O)(=O)NC2CCN(c3ccc(=O)n(C)n3)CC2)cc1,10.8%,-44.7%,-0.5%,.,?,.,.,.,.
c1ccc(Nc2cc3c(cn2)CN(CC2CCOC2)CCN3)cc1 (stereo not given),.,.,.,.,.,.,17.4%[49.3 µM],10.7%[49.3 µM],?
COc1ccc(-c2ncc3c(n2)OCCN(Cc2ccccc2)C3=O)cc1,85.3%[87.6 µM],?,-8.5%[87.6 µM],28.2µM*,?,2.51µM*,19.0%[49.3 µM],15.0%[49.3 µM],?
